Reference: ChEMBL document CHEMBL2218924, “A broad activity screen in support of a chemogenomic map for kinase signalling research and drug discovery” (Biochem J, 2013)

Columns and labels:
[1] = target: Focal adhesion kinase 1 (Homo sapiens) (UniProt Q05397); settings: at 10 µM
[2] = target: Fibroblast growth factor receptor 1 (Homo sapiens) (UniProt P11362); settings: at 1 µM
[3] = target: Fibroblast growth factor receptor 1 (Homo sapiens) (UniProt P11362); settings: at 10 µM
[4] = target: Fibroblast growth factor receptor 2 (Homo sapiens) (UniProt P21802); settings: at 1 µM
[5] = target: Fibroblast growth factor receptor 2 (Homo sapiens) (UniProt P21802); settings: at 10 µM
[6] = target: Fibroblast growth factor receptor 3 (Homo sapiens) (UniProt P22607); settings: at 1 µM
[7] = target: Fibroblast growth factor receptor 3 (Homo sapiens) (UniProt P22607); settings: at 10 µM
[8] = target: Fibroblast growth factor receptor 4 (Homo sapiens) (UniProt P22455); settings: at 10 µM
[9] = target: Fibroblast growth factor receptor 4 (Homo sapiens) (UniProt P22455); settings: at 1 µM
[10] = target: Tyrosine-protein kinase Fer (Homo sapiens) (UniProt P16591); settings: at 1 µM
Sequence of Tyrosine-protein kinase Fer (Homo sapiens) (P16591 whole entry, looked up): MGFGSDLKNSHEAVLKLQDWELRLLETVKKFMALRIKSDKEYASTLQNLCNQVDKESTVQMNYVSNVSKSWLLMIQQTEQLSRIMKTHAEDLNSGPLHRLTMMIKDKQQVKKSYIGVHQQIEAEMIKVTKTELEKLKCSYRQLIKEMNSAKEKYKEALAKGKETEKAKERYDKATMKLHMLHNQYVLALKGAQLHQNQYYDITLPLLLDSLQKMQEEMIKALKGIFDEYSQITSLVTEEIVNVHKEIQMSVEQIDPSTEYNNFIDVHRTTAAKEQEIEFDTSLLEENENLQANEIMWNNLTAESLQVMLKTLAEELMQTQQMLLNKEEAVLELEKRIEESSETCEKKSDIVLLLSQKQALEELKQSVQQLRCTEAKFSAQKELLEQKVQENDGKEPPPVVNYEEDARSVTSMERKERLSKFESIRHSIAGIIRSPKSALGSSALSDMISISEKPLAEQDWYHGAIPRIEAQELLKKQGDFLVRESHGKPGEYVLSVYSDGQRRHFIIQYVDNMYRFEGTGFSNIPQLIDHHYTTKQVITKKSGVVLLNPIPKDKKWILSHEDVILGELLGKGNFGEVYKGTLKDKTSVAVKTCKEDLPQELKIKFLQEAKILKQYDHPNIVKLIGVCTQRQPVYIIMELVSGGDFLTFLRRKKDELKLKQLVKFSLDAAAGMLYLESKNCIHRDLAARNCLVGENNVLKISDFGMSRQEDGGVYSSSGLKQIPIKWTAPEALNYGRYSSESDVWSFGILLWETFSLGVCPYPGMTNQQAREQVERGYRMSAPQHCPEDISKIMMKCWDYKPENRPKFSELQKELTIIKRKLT

Sequence of Focal adhesion kinase 1 (Homo sapiens) (Q05397 2-1052 limits assumed): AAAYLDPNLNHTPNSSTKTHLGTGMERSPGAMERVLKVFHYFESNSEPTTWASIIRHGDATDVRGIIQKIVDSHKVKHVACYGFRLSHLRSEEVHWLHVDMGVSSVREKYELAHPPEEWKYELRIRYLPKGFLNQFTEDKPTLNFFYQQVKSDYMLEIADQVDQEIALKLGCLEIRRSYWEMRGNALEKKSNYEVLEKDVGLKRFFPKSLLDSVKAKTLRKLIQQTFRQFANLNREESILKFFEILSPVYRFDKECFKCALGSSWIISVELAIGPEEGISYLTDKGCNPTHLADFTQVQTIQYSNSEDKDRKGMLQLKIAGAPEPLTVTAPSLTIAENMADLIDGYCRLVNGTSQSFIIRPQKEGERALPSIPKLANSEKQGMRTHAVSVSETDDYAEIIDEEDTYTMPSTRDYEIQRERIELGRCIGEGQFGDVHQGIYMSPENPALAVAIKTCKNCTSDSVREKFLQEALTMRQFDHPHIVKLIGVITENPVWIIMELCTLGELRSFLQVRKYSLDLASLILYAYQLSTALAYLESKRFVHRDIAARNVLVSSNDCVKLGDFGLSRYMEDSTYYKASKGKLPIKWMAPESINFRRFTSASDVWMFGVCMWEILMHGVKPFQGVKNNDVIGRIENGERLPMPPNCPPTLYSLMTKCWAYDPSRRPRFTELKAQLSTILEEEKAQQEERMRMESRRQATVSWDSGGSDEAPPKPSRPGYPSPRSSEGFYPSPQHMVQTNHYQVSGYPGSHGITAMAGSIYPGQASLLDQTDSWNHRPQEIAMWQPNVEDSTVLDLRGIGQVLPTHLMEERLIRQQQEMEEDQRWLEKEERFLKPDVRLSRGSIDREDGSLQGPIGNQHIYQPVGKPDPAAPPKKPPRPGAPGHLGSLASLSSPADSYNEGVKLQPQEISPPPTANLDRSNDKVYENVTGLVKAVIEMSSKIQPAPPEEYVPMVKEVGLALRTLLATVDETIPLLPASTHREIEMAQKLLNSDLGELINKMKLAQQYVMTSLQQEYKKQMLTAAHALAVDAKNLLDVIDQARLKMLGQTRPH
Sequence of Fibroblast growth factor receptor 3 (Homo sapiens) (P22607 23-806 limits assumed): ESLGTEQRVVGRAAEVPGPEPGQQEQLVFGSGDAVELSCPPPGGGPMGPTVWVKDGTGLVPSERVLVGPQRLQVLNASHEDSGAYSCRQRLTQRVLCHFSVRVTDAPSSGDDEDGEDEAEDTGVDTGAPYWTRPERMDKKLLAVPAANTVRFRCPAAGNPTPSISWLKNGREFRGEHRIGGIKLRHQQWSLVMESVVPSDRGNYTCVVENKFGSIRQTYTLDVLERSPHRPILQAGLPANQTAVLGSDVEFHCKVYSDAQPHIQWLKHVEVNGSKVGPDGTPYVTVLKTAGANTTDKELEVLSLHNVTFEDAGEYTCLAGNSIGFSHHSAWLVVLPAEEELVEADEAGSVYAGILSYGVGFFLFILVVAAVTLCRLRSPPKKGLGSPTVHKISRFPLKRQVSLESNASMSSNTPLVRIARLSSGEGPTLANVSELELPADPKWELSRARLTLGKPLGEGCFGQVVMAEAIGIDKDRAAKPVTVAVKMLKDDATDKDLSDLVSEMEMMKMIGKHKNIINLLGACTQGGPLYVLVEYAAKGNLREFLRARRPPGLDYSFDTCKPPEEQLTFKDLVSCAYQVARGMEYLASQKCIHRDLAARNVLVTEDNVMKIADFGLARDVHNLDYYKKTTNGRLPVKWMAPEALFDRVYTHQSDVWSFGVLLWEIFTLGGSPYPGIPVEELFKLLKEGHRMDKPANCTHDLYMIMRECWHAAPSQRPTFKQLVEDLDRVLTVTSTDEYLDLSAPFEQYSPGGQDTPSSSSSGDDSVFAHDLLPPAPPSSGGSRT
Sequence of Fibroblast growth factor receptor 1 (Homo sapiens) (P11362 22-822 limits assumed): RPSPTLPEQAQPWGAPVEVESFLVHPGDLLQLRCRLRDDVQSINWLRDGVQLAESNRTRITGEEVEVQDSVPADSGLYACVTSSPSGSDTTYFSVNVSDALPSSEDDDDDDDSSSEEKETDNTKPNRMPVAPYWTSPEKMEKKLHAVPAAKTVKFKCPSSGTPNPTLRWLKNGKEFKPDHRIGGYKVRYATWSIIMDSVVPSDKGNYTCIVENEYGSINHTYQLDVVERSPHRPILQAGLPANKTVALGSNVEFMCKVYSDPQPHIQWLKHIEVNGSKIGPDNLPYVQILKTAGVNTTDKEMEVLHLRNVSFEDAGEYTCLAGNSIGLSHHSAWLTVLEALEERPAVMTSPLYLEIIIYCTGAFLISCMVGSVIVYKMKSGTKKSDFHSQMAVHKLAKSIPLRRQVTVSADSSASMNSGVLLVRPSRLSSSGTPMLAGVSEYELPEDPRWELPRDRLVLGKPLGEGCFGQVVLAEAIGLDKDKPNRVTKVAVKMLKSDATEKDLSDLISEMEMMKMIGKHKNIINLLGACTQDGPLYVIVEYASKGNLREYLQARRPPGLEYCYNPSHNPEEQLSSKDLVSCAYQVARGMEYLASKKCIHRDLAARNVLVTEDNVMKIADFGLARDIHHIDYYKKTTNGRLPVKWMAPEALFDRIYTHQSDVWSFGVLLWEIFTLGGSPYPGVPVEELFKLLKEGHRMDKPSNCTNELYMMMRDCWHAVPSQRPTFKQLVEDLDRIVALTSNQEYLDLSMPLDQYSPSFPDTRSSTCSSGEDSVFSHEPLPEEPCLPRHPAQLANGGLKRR
Sequence of Fibroblast growth factor receptor 2 (Homo sapiens) (P21802 22-821 limits assumed): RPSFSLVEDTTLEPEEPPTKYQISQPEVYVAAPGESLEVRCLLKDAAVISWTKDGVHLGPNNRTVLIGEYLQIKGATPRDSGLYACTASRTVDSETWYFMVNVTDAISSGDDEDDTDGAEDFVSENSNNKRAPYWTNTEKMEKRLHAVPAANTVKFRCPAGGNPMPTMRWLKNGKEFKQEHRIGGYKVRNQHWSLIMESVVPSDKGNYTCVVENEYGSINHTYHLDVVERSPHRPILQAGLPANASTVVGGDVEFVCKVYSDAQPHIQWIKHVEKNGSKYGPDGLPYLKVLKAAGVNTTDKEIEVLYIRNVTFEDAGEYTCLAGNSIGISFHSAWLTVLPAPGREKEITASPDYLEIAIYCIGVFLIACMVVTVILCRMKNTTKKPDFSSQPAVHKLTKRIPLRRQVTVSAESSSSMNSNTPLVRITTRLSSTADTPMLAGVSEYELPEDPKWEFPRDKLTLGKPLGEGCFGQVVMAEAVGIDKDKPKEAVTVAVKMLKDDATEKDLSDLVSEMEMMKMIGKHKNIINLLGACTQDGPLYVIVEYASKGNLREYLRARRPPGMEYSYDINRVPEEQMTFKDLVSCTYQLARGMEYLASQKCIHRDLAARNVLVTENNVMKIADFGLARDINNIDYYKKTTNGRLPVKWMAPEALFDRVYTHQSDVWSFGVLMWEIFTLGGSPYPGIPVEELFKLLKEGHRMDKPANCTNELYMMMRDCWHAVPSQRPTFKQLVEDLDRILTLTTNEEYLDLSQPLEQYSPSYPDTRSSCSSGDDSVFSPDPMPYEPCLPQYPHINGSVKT
Sequence of Fibroblast growth factor receptor 4 (Homo sapiens) (P22455 22-802 limits assumed): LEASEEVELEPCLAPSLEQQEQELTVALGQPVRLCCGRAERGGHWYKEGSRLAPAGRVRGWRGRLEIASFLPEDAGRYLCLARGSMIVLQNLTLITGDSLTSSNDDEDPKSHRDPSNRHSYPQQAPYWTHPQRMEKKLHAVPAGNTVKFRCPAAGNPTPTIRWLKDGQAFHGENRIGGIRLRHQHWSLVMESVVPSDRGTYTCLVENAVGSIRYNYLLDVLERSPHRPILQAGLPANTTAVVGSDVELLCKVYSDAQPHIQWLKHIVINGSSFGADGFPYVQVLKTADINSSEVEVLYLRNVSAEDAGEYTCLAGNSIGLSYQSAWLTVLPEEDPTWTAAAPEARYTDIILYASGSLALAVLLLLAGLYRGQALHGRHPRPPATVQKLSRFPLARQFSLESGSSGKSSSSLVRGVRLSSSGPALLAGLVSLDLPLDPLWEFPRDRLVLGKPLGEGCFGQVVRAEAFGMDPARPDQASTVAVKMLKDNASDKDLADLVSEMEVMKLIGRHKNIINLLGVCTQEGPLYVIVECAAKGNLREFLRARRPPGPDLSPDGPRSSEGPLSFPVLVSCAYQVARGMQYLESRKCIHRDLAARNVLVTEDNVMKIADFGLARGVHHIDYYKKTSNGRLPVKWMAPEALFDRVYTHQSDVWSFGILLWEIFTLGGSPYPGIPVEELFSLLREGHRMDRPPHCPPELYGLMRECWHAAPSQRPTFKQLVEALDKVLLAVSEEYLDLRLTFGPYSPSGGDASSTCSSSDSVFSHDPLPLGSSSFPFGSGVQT

| Compound | residual activity [1] | residual activity [2] | residual activity [3] | residual activity [4] | residual activity [5] | residual activity [6] | residual activity [7] | residual activity [8] | residual activity [9] | residual activity [10] |
| --- | --- | --- | --- | --- | --- | --- | --- | --- | --- | --- |
| O=C1NC(=O)C(c2c[nH]c3ccccc23)=C1c1c[nH]c2ccccc12 | 44% | 9% | 1% | 37% | 9% | 27% | 4% | 71% |  |  |
| O=c1cc(N2CCOCC2)oc2c1ccc1ccccc12 | 92% | 109% | 71% | 111% | 101% |  |  |  |  |  |
| COc1ccc(Cl)cc1NC(=O)Nc1cc(C)nc2ccccc12 | 64% |  |  |  |  |  |  |  |  |  |
| O=C(c1cc2cc(O)ccc2[nH]1)c1cc2cc(O)ccc2[nH]1 | 65% | 40% | 5% | 83% | 24% | 70% | 20% |  |  |  |
| Nc1nccc(-c2c(-c3ccc(F)cc3)ncn2C2CCNCC2)n1 | 71% | 119% | 27% | 113% | 67% | 120% | 83% |  |  |  |
| Cn1c2ccccc2c2c3c(c4c5ccccc5n(CCC#N)c4c21)CNC3=O | 17% | 7% | 6% | 53% | 46% |  |  |  | 111% | 4% |
| COc1cc2nccc(Oc3ccc(NC(=S)NC(=O)c4ccccc4C)cc3)c2cc1OC | 66% | 49% | 8% | 84% | 40% | 90% | 58% | 78% |  | 70% |
| CN(C)S(=O)(=O)c1ccc2c(c1)/C(=C/c1cc3c([nH]1)CCCC3)C(=O)N2 | 8% | 36% | 54% | 51% | 30% |  | 90% | 87% | 84% | 59% |
| Nc1ncnc2c1c(-c1ccc(Oc3ccccc3)cc1)cn2C1CCCC1 | 46% | 13% | -1% | 37% | 3% | 41% | 7% | 46% | 100% | 100% |
| NCCNc1ncc(C(N)=O)c(Nc2cccc(C(F)(F)F)c2)n1 | 7% | 113% | 68% | 100% | 80% |  |  |  |  | 102% |
| O=C(Nc1ccc(Cl)cc1)c1ccccc1NCc1ccncc1 | 73% | 75% | 10% |  |  |  | 73% | 78% |  | 131% |
| NC(=O)Nc1sc(-c2ccc(F)cc2)cc1C(N)=O | 9% | 29% | 5% | 50% | 10% | 81% | 15% | 91% | 106% | 83% |
| CC(C)(C)n1nc(Cc2cccc3ccccc23)c2c(N)ncnc21 | 81% | 28% | 2% | 62% | 18% |  |  | 72% | 115% | 104% |
| O=C1NC(=O)c2c1c1c3ccccc3[nH]c1n1cncc21 | 25% | 41% | 9% | 72% | 32% | 76% | 41% | 80% | 102% |  |
| O=C1Cc2c([nH]c3ccc(Br)cc23)-c2ccccc2N1 | 28% | 87% | 32% |  |  | 127% | 87% | 96% |  |  |
| O=C1Nc2ccc(Cl)cc2/C1=C/c1cc(Cl)c(O)c(Cl)c1 | 58% | 93% | 53% | 80% | 39% | 96% | 62% |  |  |  |
| Cn1sc(=O)n(Cc2ccccc2)c1=O | 61% | 92% | 86% |  |  | 135% | 126% |  |  | 90% |
| NC(=O)c1cccc(-c2cc(Nc3ccc(OC(F)(F)F)cc3)ncn2)c1 | 95% | 96% | 92% |  |  |  |  |  |  |  |
| CCN(CC)CCNC(=O)c1c(C)[nH]c(/C=C2\C(=O)Nc3ccc(Cl)cc32)c1C | 4% | 7% | 1% | 14% | 3% | 8% | 1% |  |  | 79% |
| Cc1cc(C)c(/C=C2\C(=O)Nc3ccccc32)[nH]1 | 9% | 65% | 13% |  |  | 80% | 68% |  | 124% | 100% |
| CCCCc1c(-c2ccc(O)cc2)[nH]c2nccnc12 | 19% | 41% | 11% | 85% | 59% |  |  | 99% | 127% | 86% |
| CCOC(=O)c1c(C)[nH]c(/C=C2\C(=O)Nc3ccccc32)c1C | 89% | 98% | 80% | 83% | 85% |  |  |  |  |  |

| Compound | residual activity [1] | residual activity [2] | residual activity [3] | residual activity [4] | residual activity [5] | residual activity [6] | residual activity [7] | residual activity [8] | residual activity [9] | residual activity [10] |
| --- | --- | --- | --- | --- | --- | --- | --- | --- | --- | --- |
| CCCCc1c(-c2ccc(OC)cc2)[nH]c2nccnc12 | 49% | 46% | 46% | 88% | 60% |  | 114% | 91% | 109% | 84% |
| Oc1cccc(-c2nc(N3CCOCC3)c3oc4ncccc4c3n2)c1 | 50% | 97% | 78% | 122% | 123% |  |  | 99% |  | 119% |
| CC(C)N(CCC(=O)c1ccc2ccccc2c1)Cc1ccccc1 | 85% | 125% |  |  |  |  |  |  |  |  |
| Nc1ncnc2c1cnn2-c1ccccc1 | 95% | 127% | 94% | 96% | 83% | 76% | 83% | 97% |  |  |
| c1ccc(-c2cnc(Nc3ccc(OCCN4CCCC4)cc3)s2)cc1 | 46% | 59% | 8% | 80% | 28% |  |  |  |  | 111% |
| O=C(c1ccccc1)c1ccc(N2CCOCC2)cc1O | 85% | 98% | 73% |  |  |  |  | 95% | 116% | 125% |
| CC(C)c1nn(-c2c(Cl)cccc2Cl)c2nc(Cc3ccc(OCCO)cc3)[nH]c(=O)c12 | 66% | 70% | 27% | 108% | 86% | 104% | 99% |  |  | 100% |
| O=c1cc(N2CCNCC2)oc2c(-c3ccccc3)cccc12 | 88% | 105% | 84% |  |  |  |  | 67% |  |  |
| O=C1NC(=O)C(c2cn(CCCn3ccnc3)c3ccccc23)=C1Nc1ccccc1 | 71% | 77% | 17% | 113% | 57% |  |  |  |  | 102% |
| O=C1C(Cl)=C(N2C(=O)CCC2=O)C(=O)c2ccccc21 | 90% | 118% | 94% | 100% | 89% |  |  | 91% | 98% | 87% |
| O=C(Nc1nc2ccccc2n1CCN1CCOCC1)c1cccc([N+](=O)[O-])c1 | 87% |  |  |  |  |  |  |  | 114% |  |
| CCCC(=O)Oc1ccc2[nH]c(C(=O)c3cc4ccccc4[nH]3)cc2c1 | 79% |  |  | 97% | 108% |  |  | 86% | 125% | 107% |
| CCOc1nc(NC(=O)Cc2cc(OC)ccc2OC)cc(N)c1C#N |  |  |  | 100% |  |  |  |  |  |  |
| O=C(CCCc1ccc(-c2ccccc2F)cc1)Nc1ccc(O)cc1 | 112% |  |  | 99% | 99% |  |  |  |  | 109% |
| O=c1c(-c2ccc(F)cc2)c(-c2ccncc2)[nH]n1-c1ccc(Cl)cc1 |  | 127% | 40% |  |  | 123% |  |  |  |  |
| COc1cc2c(cc1OC)-c1n[nH]c(Nc3cccc(F)c3)c1C2 |  |  |  |  |  | 111% | 67% | 101% | 117% | 100% |
| N#C/C(=C1/Nc2ccccc2S1)c1ccnc(NCCc2cccnc2)n1 | 60% |  |  | 100% | 45% |  |  | 67% | 117% | 89% |
| NC(=O)c1ccc(-c2nc(-c3ccc4c(c3)OCCO4)c(-c3ccccn3)[nH]2)cc1 |  |  |  | 117% | 82% |  |  | 95% | 122% |  |
| COc1ccc(-c2cnc3c(-c4ccsc4)cnn3c2)cc1 |  |  |  |  |  | 93% | 124% |  |  |  |
| N#Cc1c(NC(=O)c2cccc3ccccc23)sc2c1CCCC2 |  | 128% | 88% |  |  |  |  |  |  | 89% |
| CC(C)[C@H](CO)Nc1nc(Nc2cc(N)cc(Cl)c2)c2ncn(C(C)C)c2n1 | 3% |  |  | 84% | 22% | 92% | 20% | 88% |  | 88% |
| O=C1NC(=O)C(c2cn(CCCO)c3ncccc23)=C1c1cnccn1 |  | 80% | 68% | 91% | 81% |  |  |  |  | 89% |

| Compound | residual activity [1] | residual activity [2] | residual activity [3] | residual activity [4] | residual activity [5] | residual activity [6] | residual activity [7] | residual activity [8] | residual activity [9] | residual activity [10] |
| --- | --- | --- | --- | --- | --- | --- | --- | --- | --- | --- |
| CSc1nc(-c2ccc(F)cc2)c(-c2ccnc(NC(C)c3ccccc3)c2)[nH]1 (stereo not drawn) |  | 126% | 53% | 87% | 68% |  | 78% | 78% |  |  |
| COc1ccc2c(c1)c(C1=C(c3c[nH]c4ccccc34)C(=O)NC1=O)cn2CCCN(C)C |  | 38% | 3% | 72% | 18% | 63% | 13% |  | 120% | 102% |
| O=S(=O)(NCCNC/C=C/c1ccc(Br)cc1)c1cccc2cnccc12 | 30% |  | 35% |  |  |  | 80% |  |  |  |
| O=c1cc(N2CCOCC2)oc2c(-c3ccccc3)cccc12 |  |  | 81% |  |  | 101% | 73% | 70% |  | 101% |
| COc1cc2nccc(Oc3ccc(NC(=O)Nc4cc(C)on4)c(Cl)c3)c2cc1OC | 35% |  |  | 25% | 5% |  | 28% | 31% | 76% |  |
| O=C1Nc2ccccc2/C1=C\c1c(Cl)[nH]c2ccccc12 | 85% |  |  | 119% | 79% |  |  |  |  |  |
| Nc1n[nH]c2nc3ccccc3nc12 | 83% |  |  | 122% | 84% |  |  |  | 120% | 90% |
| O=C(NC(NC(=S)Nc1ccc(F)c([N+](=O)[O-])c1)C(Cl)(Cl)Cl)C(c1ccccc1)c1ccccc1 (stereo not drawn) |  |  | 59% |  | 73% |  |  | 83% |  |  |
| N#C/C(=C\c1ccc(O)c(O)c1)C(=O)NCc1ccccc1 |  |  |  | 103% | 120% |  |  |  |  |  |
| COc1ccc(CNC(=O)Nc2ncc([N+](=O)[O-])s2)cc1 |  | 102% | 77% | 100% | 78% | 112% | 113% |  |  |  |
| Nc1ncnc2[nH]nc(Nc3ccc(F)cc3)c12 |  |  |  | 91% | 60% | 113% |  |  | 98% | 98% |
| O=C(O)/C=C/c1cc(Br)c(Br)c(Br)c1Br | 98% |  |  |  | 94% | 103% | 99% | 96% |  | 97% |
| Fc1ccc(-c2nc3n(c2-c2ccncc2)CCS3)cc1 |  | 137% |  |  |  |  |  |  |  |  |
| COc1ccc(COc2ccc(Cc3cnc(N)nc3N)cc2OC)cc1 |  | 112% |  | 112% | 76% |  |  |  | 131% |  |
| CN([C@@H](Cc1ccc(OS(=O)(=O)c2cccc3cnccc23)cc1)C(=O)N1CCN(c2ccccc2)CC1)S(=O)(=O)c1cccc2cnccc12 |  |  | 58% |  |  |  | 58% |  |  |  |
| O=S(=O)(c1cccc2cnccc12)N1CCCNCC1 |  |  | 81% |  |  |  |  |  |  |  |
| O=C1Cc2c([nH]c3ccc([N+](=O)[O-])cc23)-c2ccccc2N1 |  | 74% | 59% |  |  | 125% | 109% | 102% | 112% |  |
| Nc1nc(Nc2ccc(S(N)(=O)=O)cc2)nn1C(=O)c1c(F)cccc1F | 52% |  |  | 36% | 7% | 29% | 4% | 66% | 99% | 101% |
| CC(C)(C)c1nc2c3ccc(F)cc3c3c(=O)[nH]ccc3c2[nH]1 | 9% |  |  |  |  |  |  |  | 119% | 67% |
| COc1cc2ncnc(Nc3cccc(Cl)c3)c2cc1OC |  |  | 32% | 101% | 66% | 104% | 74% |  |  | 113% |
